In PubChem BioAssay AID892 (National Center for Advancing Translational Sciences (NCATS), 2007):
Hit rate of the full screen: of about 75,000 compounds, about 20 (0.03%) were called active. Calls come from the whole dose curve; as a rule, active = well fitted inhibition curve with a large enough effect; inconclusive = small, poorly fitted or top-dose-only effect; inactive = no such curve, though single readings can be large or run the other way. The list is a sample of the results. Square brackets hold non-standard residues; d marks the D form. Peptide text beside a SMILES is read from it. ξ: configuration not given here. ξV = CC(C)C(N)C(=O)O

Target: Breast cancer type 1 susceptibility protein (Homo sapiens) (UniProt P38398)
Experiment: qHTS Assay for Inhibitors of BRCT-Phosphoprotein Interaction (Red Fluorophore)
Conditions: BRCT-phosphopeptide binding, red fluorescence polarization; series mostly up to 76.9 µM
Protocol: NIH Molecular Libraries Screening Centers Network [MLSCN]
NIH Chemical Genomics Center [NCGC]
PI Name: Natarajan, Amarnath; University of Texas
A complex of BRCT (C-terminal portion of BRCA1, MW ~35 kDa, His-tagged) and fluorescently labeled pBACH1 phosphorylated 10 aa peptide fragment of BACH1, a helicase implicated in DNA repair, is incubated with library members. Inhibitors of BRCT-pBACH1 binding are detected by a decrease in the fluorescence polarization (FP) of the fluorophore. In order to minimize the effect of fluorescence artifacts and to increase the overall robustness of the screen, the compound library members were incubated in separate reactions with rhodamine-labeled probe-protein complexes. Protein and labeled probes were supplied by Dr. Amarnath Natarajan, Department of Pharmacology and Toxicology, University of Texas Medical Branch Galveston, TX.
Assay Buffer: 16mM Na2HPO4, 4 mM NaH2PO4, 150 mM NaCl, 1 mM EDTA, 1 mM DTT, 0.02% NaN3, and 0.01% Tween 20 at pH 7.3.
Assay Controls: 100 nM TAMRA labeled decapeptide dispensed into columns 3 and 4 to generate negative control (full inhibition of
binding, -100 % activity). 100 nM labeled decapeptide/100 nM protein in columns 1, 2, 5 - 48. Titration of unlabeled decapeptide control (from 10 mM, then 1:2 dilution in duplicate) pin-transferred to column 2, rows 1 to 16. Column 1 is neutral.
Three uL of reagents were dispensed to 1536-well Greiner black solid-bottom plates. Compounds and controls (23 nL) were transferred via Kalypsys PinTool. The plates were incubated for 12 min at room temperature, and then read on ViewLux (Perkin-Elmer) High-throughput CCD imager using BODIPY for the rhodamine-labeled decapeptide probe polarization filter sets. During dispense, reagent bottles were kept submerged into 4 deg C water bath and all liquid lines were covered with aluminum foil to minimize probe and protein degradation. All screening operations were performed on a Kalypsys robotic system (Kalypsys, Inc., San Diego, CA) containing one RX-130 and two RX-90 anthropomorphic robotic arms. The timing and order of assay plates passing through the screening system were adjusted such that each compound library plate was assayed against the fluorescein- and rhodamine-labeled assay systems at immediately adjacent time points.
% is set by controls: 0 for no effect and ±100 for the full control effect.

Breast cancer type 1 susceptibility protein (Homo sapiens), sequence (P38398 whole entry, looked up): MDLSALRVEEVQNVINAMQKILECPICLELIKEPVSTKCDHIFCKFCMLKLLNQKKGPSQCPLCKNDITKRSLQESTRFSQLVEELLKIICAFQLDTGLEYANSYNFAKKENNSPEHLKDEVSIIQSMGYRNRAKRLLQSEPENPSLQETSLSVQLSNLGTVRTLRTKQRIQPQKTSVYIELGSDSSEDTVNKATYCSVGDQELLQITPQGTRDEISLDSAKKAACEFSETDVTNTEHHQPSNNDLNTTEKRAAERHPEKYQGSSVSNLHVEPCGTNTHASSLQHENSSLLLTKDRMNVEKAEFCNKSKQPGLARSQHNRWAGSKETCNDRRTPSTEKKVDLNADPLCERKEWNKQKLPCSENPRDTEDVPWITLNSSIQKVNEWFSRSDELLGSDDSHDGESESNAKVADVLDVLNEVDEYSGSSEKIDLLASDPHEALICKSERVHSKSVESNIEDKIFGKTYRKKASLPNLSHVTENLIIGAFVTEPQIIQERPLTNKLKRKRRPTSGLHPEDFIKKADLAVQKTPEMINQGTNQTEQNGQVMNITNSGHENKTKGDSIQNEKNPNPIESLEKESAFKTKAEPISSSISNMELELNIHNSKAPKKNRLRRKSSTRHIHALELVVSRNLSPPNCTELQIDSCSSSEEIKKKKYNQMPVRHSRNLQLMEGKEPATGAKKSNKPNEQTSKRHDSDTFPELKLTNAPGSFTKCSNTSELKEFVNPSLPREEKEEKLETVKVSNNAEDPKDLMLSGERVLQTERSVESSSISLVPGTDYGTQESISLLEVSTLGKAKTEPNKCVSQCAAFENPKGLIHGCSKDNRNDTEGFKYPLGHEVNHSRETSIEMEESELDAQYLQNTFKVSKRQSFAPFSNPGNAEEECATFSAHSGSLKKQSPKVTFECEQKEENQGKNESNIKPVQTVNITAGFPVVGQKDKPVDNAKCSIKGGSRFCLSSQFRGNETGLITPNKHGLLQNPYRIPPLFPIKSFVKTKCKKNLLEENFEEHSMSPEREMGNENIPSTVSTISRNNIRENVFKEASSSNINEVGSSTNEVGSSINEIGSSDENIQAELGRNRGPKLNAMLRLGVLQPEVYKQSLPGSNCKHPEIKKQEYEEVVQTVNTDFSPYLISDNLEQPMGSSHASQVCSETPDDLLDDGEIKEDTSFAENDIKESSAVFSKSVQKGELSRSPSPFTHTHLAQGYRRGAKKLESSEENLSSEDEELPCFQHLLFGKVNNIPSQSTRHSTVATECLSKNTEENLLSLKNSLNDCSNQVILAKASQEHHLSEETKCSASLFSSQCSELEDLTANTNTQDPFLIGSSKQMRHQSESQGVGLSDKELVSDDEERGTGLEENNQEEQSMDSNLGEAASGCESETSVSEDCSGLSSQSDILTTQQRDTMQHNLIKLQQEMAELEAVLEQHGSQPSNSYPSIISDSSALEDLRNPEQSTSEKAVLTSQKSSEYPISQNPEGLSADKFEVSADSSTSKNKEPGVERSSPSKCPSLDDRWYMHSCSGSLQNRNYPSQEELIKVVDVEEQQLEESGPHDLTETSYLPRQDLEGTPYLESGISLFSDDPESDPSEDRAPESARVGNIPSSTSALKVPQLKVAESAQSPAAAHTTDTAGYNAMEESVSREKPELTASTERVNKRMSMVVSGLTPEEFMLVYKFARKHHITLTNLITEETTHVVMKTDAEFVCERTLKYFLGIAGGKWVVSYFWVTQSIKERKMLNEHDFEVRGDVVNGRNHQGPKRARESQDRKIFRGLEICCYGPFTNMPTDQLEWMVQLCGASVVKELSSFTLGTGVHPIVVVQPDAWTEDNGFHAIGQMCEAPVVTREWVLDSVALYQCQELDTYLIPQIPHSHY

Activity change, negative = inhibition, inactive:
CCS(=O)(=O)N1CCN(C(=O)c2cccs2)CC1
Cc1nc2cnc(Nc3ccccc3)nc2n(Cc2ccc(F)cc2)c1=O
CCCCC[C@H](O)CCCC(=O)O
COc1ccc(-c2cc(C(F)(F)F)nc(SCCC(=O)NCc3ccco3)n2)cc1
CCn1cc(C(=O)NCC2COc3ccccc3O2)c2cc(OC)c(OC)cc2c1=O (stereo not given)
CC(=O)NC(C(=O)NCC(N)=O)C(C)C (stereo not given) (Ac-[ξV]-Gly-NH2)
CN1CCCC1CCO[C@@](C)(c1ccccc1)c1ccc(Cl)cc1 (stereo not given in full)
Nc1ccccc1N
COC(=O)[C@@H]1C[C@H]2CC[C@H](O)C[C@H]2N1Cc1ccc(N2CCN(C)CC2)cc1
O=C(O)c1cccc(S(=O)(=O)NCCO)c1 1.54% [at 15.4 µM]
CCCN1[C@H](C(=O)OC)C[C@@]2(O)[C@@H](O)[C@@H](O)[C@@H](O)C[C@@H]12
CCOC(=O)c1sc(NC(=S)n2cc(C)cn2)c(C(=O)OCC)c1C
CCc1nc(C)cn1S(=O)(=O)c1cc(OC)c(C)cc1C
COc1ccc(CN2C(=O)CN=C2Nc2ccc(C)cc2C)cc1
COc1ccc2c(c1OC)C(=O)N(c1ncn[nH]1)C2
C=CCn1c(COc2ccccc2)nnc1SCC(=O)NCC(=O)OCC
Clc1ccc(C2[C@H]3CN(CC4CCCCC4)[C@H](c4ccccc4)C34CC2(c2cccnc2)C4)cn1 (stereo not given in full)
COCC(=O)N1CCC2(CCCN(c3ccccc3)C2)CC1
Cc1cccc(Cn2c(SCCO)nc3c2c(=O)n(C)c(=O)n3C)c1
CS(=O)(=O)N(CC(=O)N1CCOCC1)c1ccc2c3c(cccc13)CC2
Cc1cc(C)nc(SCc2nnc(SCC(=O)Nc3ncc(C)s3)n2Cc2ccco2)n1
CCOc1ccc(CNC(=O)C2CC(=O)N(C3CCCC3)C2)cc1OC (stereo not given)
O=C(Nc1cccc(F)c1)c1ccc(S(=O)(=O)N2CCCC2)cc1
COc1ccc(-c2cc(C(F)(F)F)n3nc(C(=O)N4CCOCC4)c(Cl)c3n2)cc1
O=C(OCC(O)C(O)COC(=O)c1ccccc1)c1ccccc1 (stereo not given)
O=C(c1cnn2ccccc12)N1CCc2ccccc21
CCCNS(=O)(=O)c1ccc2c(c1)CCCN2C(C)=O
CC1Cc2ccccc2N1C(=O)Cn1cnc2ccccc2c1=O (stereo not given)
COC(=O)COc1ccc(S(=O)(=O)Nc2ccc(NC(C)=O)cc2)cc1
O=C1CCC(C(=O)Nc2ccc(OC(F)F)cc2)N1 (stereo not given)
CCOC(=O)N1CCN(C(=O)c2cc3c(-c4ccc(Cl)cc4)nn(C)c3s2)CC1
O=C1c2cccnc2C(=O)N1Cc1cccs1
Nc1nc(N)c2[nH]c(CNc3ccc(C(=O)O)cc3)nc2n1 1.19% [at 15.4 µM]
O=C(O)[C@@H]1[C@@H](C(=O)O)[C@]23C[C@@]2(C(=O)O)[C@]2(C(=O)O)CCC3=C3CCCC312 1.09% [at 15.4 µM]
CC(=O)Nc1ccc(S(=O)(=O)N2CCN(CCCOc3cc(C)ccc3C)CC2)cc1
O=C(CSc1nc2[nH]ncc2c(=O)n1-c1ccccc1)N1CCCc2ccccc21
CC(C)CNC(=O)C1CCCN(S(=O)(=O)c2ccc(-n3cnnn3)cc2)C1 (stereo not given)
Cn1c(N)c(C(=O)COC(=O)c2cc(C(F)(F)F)nc3c(C(F)(F)F)cccc23)c(=O)n(C)c1=O
CCCC1CC(C)(C(=O)Cn2[nH]c(=O)ccc2=O)OC1=O (stereo not given)
C[C@@H]1O[C@@H](OC[C@H]2O[C@@H](Oc3c(-c4cccc(O)c4O)oc4cc(O)cc(O)c4c3=O)[C@H](O)[C@@H](O)[C@@H]2O)[C@H](O)[C@H](O)[C@H]1O
CCOC(=O)C1CCCCN1Cc1ccc(OC)c(OC)c1OC (stereo not given)
O=C(Nc1c(-c2ccccc2)nc2c(Br)cc(Br)cn12)c1ccco1
Cc1ccc(S(=O)(=O)N2CCN(C(=O)CCC(=O)NC3CCCc4ccccc43)CC2)cc1 (stereo not given)
C[C@@H]1C[C@H]2[C@@H]3C[C@H](F)C4=CC(=O)C=C[C@@]4(C)[C@]3(F)[C@H](O)C[C@]2(C)[C@@]1(O)C(=O)CO
Cc1oc(CC(C)C)c(CN2CCCC2)c1C(=O)O
Fc1ccc(OCc2nn3c(Cn4nnc5ccccc54)nnc3s2)cc1
COc1ccc(OC)c(NC(=O)CCN2CCC(C)CC2)c1
COC(=O)c1c(-c2ccc(C)cc2)csc1N
O=C(OC(C(=O)NC1CCCC1)c1ccc(F)cc1)c1ccno1 (stereo not given)
CCOc1ccccc1NC(=O)CCc1ccc(C)o1
Cc1c(C(=O)OCC(=O)N(CCC#N)c2ccccc2)oc2c1ccc1ccccc12
O=C1c2cccnc2C(Nc2ccc(S(=O)(=O)N3CCCCCC3)cc2)N1Cc1ccccc1 (stereo not given)
Cc1cc(C)n(C(=O)c2ccc(S(=O)(=O)N3CCCC3)cc2)n1
Cn1c(SCc2nc3ccccc3s2)nnc1-c1ccc2c(c1)OCO2
COC(=O)[C@@H]1C[C@@]2(O)[C@H](O)[C@H](O)[C@H](O)C[C@H]2N1Cc1ccc(C(C)(C)C)cc1
CC1=C(C(=O)OCc2ccccc2)C(c2ccco2)n2ncnc2N1 (stereo not given)
CCOC(=O)N1CCC(NC(=O)C(C)n2c3ccccc3c3cnn(C)c(=O)c32)CC1 (stereo not given)
C=CCNc1nnc(C)c2ccccc12
COc1cccc(N(CC(=O)Nc2cccc(F)c2)S(C)(=O)=O)c1
Cc1cnc(CNc2ncncc2-c2ccccc2Cl)cn1
O=C(Cn1nc(C(F)(F)F)c2c1CCC2)NCc1ccc(F)cc1
O=C1CC(N2CCN(C(c3ccccc3)c3ccccc3)CC2)C(=O)N1 (stereo not given)
CCOC(=O)c1cccc(NC(=O)CCc2c(C)nc3ncnn3c2C)c1
C/C(=C\c1ccco1)C1Nc2cccc3cccc(c23)N1
Brc1ccc(OCCn2ccnc2)cc1
O=C(Cl)c1ccccc1[N+](=O)[O-]
CO/N=C\[C@@H](C)[C@H](OCc1ccccc1)C(C)C -2.08% [at 15.4 µM]
Cc1cccc(-c2cc(=O)c3cc(C)ccc3o2)c1
Cc1cnc(NC(=O)CSc2nnc(-c3ccc(Cl)cc3Cl)n2N)s1
CCn1nnc(NC(=O)c2cc(Cl)c(OC)c(Cl)c2)n1
O=C(CSc1nnc2scc(-c3ccc(F)cc3)n12)NCc1ccco1
O=C(CSc1nnc2ccccn12)c1ccccc1
CN(C)/C=N/c1cc(=O)n(C)c(=O)n1CC1CC1
CCn1c(CSc2nncn2-c2ccc(OC)cc2)nc2cc(S(=O)(=O)N(C)C)ccc21
Cc1ccc(C(=O)Nc2nnc(-c3ccncc3)s2)o1
CCCN(CCC)C(=O)C1c2ccccc2Oc2ccccc21
O=C(NCCc1ccco1)c1nn(Cc2ccccc2)c(=O)c2ccccc12
COC(=O)c1c(NC(=O)CSc2nncs2)sc2c1CCCCC2
CCOC(=O)N1CCN(C(=O)c2nn(-c3ccc(C)cc3)c(=O)c3c2c2ccccc2n3C)CC1
CCOC(=O)c1nnn(CC(=O)Nc2cccc(F)c2)c1C(=O)OCC
CCC1=C(OC(=O)N(CC)CC)N2C(=O)OC(=NCC3CC3)[C@]2(C)[C@H]2C1=CC[C@H]1C(=O)N(CC(=O)OC)C(=O)[C@H]12
COc1ccc(C(=O)NCc2cn3ccccc3n2)cc1
COc1cccc(-c2cc(NCCc3c[nH]c4ccc(OC)cc34)ncn2)c1
COCCNC(=O)CSc1nc2c(n1-c1ccccc1)CCCC2
COc1ccccc1N=C1SC(C)CN1C(=O)C1CCC1 (stereo not given)
Cc1ccc2[nH]c3c(c2c1)CN(C(=O)CN1CCN(c2ccccc2)CC1)CC3
CC(NC(=O)c1cc(-c2ccccc2)on1)c1ccccc1 (stereo not given)
O=S(=O)(c1cccs1)N1CCN(Cc2ccccc2)CC1
CCCC(=O)Nc1nnc(CC(=O)OCC)s1
N#CC1=C(SCc2ccccc2)NC(=O)C(C#N)C12CCCC2 (stereo not given)
Cc1cc(N(C)C)cc(C)[n+]1[O-]
CC(C)(C)NC(=O)c1cc(NC(=O)c2ccco2)cc(NC(=O)c2ccco2)c1
Cc1ccc2nc(NC(=O)C3CCN(S(=O)(=O)c4ccc5c(c4)oc(=O)n5C)CC3)sc2c1
COC(=O)[C@@H]1C[C@@]2(O)[C@H](O)[C@H](O)[C@H](O)C[C@H]2N1Cc1ccc(C)s1
COC(=O)Nc1nc2ccc(Sc3ccccc3)cc2[nH]1
